Experimental data reported in the supplement of paper PMC11732987, “Enantioselective OTUD7B fragment discovery through chemoproteomics screening and high-throughput optimisation” (Communications Chemistry, 2025).

Legend:
Test in all cases: log2 ratio of Biotin-Ahx-Ub-VS probe labelling (fragment/DMSO); higher = less target engagement (more negative = stronger competition), active = hit call of the paper (q ≤ 0.05, log2 ratio ≤ -1)
Settings in all cases: compound concentration: 200 uM; treatment time: 3 h
USP19 = target: T1, USP19 (UniProt O94966)
T1 sequence (whole entry): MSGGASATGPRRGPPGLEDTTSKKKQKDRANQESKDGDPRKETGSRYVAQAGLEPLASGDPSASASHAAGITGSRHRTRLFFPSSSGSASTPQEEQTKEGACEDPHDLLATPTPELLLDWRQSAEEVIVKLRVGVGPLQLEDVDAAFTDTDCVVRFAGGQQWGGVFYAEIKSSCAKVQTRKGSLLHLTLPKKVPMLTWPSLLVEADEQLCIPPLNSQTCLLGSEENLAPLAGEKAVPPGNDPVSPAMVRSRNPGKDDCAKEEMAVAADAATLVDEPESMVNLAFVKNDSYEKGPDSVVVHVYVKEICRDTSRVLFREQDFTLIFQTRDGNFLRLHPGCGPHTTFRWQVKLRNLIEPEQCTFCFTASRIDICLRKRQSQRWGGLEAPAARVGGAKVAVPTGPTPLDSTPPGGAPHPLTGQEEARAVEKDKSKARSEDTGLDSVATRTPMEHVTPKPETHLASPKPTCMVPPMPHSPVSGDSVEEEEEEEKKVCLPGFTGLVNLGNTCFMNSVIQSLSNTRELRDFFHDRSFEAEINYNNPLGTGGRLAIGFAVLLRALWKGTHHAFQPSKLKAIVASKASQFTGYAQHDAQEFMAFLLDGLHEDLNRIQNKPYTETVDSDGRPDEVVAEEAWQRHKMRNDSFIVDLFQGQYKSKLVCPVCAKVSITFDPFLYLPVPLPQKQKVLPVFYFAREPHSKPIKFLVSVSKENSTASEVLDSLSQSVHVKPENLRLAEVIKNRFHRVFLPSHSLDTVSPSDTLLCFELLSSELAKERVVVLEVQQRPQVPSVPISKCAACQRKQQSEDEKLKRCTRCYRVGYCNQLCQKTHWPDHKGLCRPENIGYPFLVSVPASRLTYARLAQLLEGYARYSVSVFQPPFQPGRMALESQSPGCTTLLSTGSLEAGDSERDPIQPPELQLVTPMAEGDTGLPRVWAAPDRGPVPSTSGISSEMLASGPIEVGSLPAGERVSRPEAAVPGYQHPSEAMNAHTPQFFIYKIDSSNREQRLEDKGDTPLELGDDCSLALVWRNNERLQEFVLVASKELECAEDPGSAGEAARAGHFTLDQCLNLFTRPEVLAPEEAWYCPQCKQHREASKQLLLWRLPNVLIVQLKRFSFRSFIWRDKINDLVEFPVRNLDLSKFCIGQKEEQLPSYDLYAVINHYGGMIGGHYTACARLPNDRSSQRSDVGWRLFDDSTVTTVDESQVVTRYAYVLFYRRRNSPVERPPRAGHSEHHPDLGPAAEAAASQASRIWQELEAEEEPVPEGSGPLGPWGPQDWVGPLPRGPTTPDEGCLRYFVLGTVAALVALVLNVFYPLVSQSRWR
Outline: (§1)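 Triplicate samples of HEK293T lysate, 495 µg each, received fragment at 200 µM or vehicle for 3 h, followed by Biotin-Ahx-Ub-VS (0.5 µM final) for 1 h. After NeutrAvidin enrichment of labelled DUBs and LysC/trypsin digestion, peptides were run by diaPASEF LC-MS/MS. The values are average log2 fragment/vehicle ratios from global-median-normalised Spectronaut label-free quantities, tested by unpaired t-test on proteins having ≥2 unique peptides.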

USP22 = target: T2, USP22 (UniProt Q9UPT9)
T2 sequence (whole entry): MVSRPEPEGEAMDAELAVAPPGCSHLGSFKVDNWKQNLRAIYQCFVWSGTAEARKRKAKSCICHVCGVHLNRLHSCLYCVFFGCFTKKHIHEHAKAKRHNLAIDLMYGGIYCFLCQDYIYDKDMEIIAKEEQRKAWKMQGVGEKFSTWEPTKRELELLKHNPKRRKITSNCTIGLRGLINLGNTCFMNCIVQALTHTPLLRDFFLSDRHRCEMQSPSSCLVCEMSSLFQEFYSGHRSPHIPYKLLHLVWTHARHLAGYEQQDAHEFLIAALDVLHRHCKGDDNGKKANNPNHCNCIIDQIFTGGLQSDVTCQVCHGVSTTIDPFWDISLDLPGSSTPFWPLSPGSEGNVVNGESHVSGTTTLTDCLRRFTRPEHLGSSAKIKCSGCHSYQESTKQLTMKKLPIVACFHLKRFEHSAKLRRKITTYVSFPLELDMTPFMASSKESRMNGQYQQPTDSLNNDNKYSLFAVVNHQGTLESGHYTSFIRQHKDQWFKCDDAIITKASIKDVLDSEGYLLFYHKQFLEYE
Outline: as §1

USP24 = USP24 (UniProt Q9UPU5)
USP24, sequence (Q9UPU5 whole entry): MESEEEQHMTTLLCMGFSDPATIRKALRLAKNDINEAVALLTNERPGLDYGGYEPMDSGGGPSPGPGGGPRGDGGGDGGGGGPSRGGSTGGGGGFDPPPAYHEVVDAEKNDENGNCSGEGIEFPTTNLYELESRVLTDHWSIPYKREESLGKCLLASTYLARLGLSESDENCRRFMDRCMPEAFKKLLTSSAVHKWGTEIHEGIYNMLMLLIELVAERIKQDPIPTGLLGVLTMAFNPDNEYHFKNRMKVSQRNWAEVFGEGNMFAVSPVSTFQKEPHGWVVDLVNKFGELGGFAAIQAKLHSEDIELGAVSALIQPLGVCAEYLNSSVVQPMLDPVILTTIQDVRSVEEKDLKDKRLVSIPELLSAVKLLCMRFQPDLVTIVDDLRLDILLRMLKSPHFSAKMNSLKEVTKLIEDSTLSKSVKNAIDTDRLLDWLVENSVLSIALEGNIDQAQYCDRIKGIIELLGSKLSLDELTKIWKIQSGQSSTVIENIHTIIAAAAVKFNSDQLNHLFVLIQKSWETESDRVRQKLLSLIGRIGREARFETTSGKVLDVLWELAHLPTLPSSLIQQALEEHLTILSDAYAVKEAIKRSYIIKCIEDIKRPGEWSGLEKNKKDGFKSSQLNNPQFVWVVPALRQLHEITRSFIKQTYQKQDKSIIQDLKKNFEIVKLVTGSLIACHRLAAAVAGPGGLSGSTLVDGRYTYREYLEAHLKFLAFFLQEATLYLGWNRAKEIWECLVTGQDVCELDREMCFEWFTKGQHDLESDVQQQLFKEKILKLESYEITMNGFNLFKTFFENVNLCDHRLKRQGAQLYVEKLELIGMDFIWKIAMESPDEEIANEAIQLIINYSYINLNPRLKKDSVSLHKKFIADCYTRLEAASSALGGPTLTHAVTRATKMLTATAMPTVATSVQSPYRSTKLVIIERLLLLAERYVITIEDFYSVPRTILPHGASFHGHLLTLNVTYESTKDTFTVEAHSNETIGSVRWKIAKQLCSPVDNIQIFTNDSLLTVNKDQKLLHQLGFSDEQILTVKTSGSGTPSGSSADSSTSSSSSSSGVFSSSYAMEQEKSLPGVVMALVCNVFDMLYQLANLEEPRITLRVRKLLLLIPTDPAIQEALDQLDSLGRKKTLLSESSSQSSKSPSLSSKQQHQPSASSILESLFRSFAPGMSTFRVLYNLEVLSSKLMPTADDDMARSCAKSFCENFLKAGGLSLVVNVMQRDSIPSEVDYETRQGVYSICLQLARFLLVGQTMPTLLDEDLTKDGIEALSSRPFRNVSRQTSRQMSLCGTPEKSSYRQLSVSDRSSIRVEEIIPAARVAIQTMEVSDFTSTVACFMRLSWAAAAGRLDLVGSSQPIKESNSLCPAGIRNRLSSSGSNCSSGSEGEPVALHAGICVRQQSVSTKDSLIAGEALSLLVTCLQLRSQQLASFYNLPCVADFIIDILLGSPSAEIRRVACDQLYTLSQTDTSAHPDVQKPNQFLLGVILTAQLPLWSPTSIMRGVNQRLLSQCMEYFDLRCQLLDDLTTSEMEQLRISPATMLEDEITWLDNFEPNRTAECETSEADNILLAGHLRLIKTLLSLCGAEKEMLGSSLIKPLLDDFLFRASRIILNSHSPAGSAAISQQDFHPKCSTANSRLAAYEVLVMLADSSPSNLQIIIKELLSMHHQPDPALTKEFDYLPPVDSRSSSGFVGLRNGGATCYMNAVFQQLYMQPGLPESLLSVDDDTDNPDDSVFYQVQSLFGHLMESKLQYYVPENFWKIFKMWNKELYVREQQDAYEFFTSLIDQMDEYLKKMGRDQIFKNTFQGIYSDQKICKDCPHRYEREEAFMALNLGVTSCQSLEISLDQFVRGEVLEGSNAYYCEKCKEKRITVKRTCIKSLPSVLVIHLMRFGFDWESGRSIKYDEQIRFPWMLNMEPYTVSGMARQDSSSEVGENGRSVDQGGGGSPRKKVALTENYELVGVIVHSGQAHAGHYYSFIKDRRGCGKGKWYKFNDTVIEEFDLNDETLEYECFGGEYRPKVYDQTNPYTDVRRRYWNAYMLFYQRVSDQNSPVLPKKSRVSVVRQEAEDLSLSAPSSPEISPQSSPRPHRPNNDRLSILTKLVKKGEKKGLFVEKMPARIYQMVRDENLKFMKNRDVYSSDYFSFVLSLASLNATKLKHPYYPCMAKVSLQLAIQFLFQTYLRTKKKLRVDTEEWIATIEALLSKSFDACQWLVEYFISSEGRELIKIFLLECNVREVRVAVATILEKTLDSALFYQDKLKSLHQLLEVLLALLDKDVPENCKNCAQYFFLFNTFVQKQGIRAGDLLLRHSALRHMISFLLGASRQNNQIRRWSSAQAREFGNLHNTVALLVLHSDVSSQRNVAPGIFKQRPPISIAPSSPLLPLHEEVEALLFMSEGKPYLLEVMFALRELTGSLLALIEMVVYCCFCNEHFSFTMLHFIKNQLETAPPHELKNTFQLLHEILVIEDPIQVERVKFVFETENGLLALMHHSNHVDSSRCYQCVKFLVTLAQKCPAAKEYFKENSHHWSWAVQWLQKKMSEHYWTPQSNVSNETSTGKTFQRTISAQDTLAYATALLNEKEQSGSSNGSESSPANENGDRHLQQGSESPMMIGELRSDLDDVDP
Outline: as §1

USP25 = target: T3, USP25 (UniProt Q9UHP3)
T3 sequence (whole entry): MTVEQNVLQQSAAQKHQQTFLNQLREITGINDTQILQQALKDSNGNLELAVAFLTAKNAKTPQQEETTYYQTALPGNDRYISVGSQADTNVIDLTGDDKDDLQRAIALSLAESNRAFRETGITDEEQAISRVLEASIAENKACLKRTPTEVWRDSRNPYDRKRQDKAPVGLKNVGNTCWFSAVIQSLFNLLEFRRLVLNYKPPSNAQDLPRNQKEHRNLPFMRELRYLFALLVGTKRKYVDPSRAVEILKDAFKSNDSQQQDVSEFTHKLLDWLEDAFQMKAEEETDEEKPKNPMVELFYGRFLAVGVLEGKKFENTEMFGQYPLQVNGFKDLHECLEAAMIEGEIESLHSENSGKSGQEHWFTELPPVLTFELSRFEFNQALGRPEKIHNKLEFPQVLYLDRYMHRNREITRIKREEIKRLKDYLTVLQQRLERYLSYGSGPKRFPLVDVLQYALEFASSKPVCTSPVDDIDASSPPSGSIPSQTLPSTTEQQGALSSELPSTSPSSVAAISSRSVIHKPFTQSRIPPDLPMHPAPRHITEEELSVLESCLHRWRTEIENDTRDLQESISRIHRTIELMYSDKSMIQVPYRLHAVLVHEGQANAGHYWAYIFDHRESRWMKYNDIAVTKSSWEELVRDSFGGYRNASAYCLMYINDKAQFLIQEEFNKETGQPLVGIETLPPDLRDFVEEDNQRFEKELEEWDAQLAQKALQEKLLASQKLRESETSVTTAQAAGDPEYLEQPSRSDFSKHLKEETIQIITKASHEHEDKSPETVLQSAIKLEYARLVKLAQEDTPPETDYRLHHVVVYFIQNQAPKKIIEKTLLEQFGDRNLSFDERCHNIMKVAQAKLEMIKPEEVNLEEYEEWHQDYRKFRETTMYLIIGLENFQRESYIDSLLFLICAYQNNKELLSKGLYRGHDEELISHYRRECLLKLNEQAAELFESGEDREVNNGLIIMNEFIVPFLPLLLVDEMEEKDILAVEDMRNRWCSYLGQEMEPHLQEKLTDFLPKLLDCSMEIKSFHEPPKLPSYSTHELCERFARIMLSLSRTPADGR
Outline: as §1

USP28 = target: T4, USP28 (UniProt Q96RU2)
T4 sequence (whole entry): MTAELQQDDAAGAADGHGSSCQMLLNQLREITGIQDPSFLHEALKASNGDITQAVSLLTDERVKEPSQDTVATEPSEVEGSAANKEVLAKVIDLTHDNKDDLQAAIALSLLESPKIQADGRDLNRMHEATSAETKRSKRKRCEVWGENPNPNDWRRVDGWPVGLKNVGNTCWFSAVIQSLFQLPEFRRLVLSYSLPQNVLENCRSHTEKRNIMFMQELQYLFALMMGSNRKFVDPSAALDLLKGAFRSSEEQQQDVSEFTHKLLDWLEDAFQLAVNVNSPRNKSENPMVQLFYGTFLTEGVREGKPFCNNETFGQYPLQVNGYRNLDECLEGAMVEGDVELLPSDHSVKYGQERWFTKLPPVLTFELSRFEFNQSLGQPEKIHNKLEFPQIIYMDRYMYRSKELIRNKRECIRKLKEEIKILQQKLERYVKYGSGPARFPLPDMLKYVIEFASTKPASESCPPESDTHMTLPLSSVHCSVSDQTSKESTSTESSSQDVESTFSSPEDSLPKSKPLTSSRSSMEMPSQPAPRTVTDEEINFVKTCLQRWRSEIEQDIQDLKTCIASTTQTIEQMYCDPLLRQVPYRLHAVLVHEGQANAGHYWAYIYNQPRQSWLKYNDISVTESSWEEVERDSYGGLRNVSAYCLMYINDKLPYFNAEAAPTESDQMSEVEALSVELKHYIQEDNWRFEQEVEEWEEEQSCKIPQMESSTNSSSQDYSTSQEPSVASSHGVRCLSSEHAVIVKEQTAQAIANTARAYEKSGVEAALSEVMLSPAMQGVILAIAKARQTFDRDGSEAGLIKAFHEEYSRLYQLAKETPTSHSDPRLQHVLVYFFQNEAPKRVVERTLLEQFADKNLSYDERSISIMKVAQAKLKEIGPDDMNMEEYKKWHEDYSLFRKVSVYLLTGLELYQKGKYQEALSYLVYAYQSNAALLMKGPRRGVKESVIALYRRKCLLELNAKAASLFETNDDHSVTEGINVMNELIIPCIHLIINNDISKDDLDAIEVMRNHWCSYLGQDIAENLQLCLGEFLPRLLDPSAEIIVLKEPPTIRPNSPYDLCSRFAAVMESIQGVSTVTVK
Outline: as §1

Measured: log2 ratio of Biotin-Ahx-Ub-VS probe labelling

Cl.Cn1ncc2c1CC(NC(=O)CCl)CC2 (stereo not given)
inactive: USP19 0.0381 | USP22 0.0984 | USP24 0.0406 | USP25 -0.321 | USP28 -0.758
